Screens: PubChem BioAssay, National Center for Advancing Translational Sciences (NCATS)
DRD3 agonist = D3 dopamine receptor (human) agonism | D3R DiscoveRx beta-arrestin cells, luminescence, 90 min | max activation, % | hit rate 0.58% among 410,000 | AID 652048; in the data active means max activation above about 30%
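Agonist mode: compounds and dopamine controls were applied to plated cells for 90 min at 37 degrees C after an overnight attachment at 1500 cells/well. Luminescent read-out followed 30 - 60 minutes at room temperature with DiscoveRx detection reagent.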
DT40 TDP1 no CPT = qHTS for Inhibitors of human tyrosyl-DNA phosphodiesterase 1 (TDP1): qHTS in cells in absence of CPT | DT40 Tdp1-/- hTDP1 cells, no CPT, ATP luminescence, 48 h | AID 686978, 2013 | Potency, µM (top dose mostly 46.2 µM), usual class: inhibitors | hit rate 15% among 420,000; further: nearly all actives have a fitted effect of over 55% in size
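Seeded 400 DT40-hTDP1 cells/well (vehicle DMSO, no 20 nM CPT); pinned compounds; ≥48 hr at 37 °C; CellTiter-Glo luminescence as viability measure.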
DT40 TDP1 CPT = DT40-hTDP1 cell growth loss with CPT. Potency, µM (titrated, usually from 46.2 µM), most hits filed as inhibitors. chicken DT40 Tdp1-/-;hTDP1 cells + 20 nM CPT, ATP luminescence, 48 h. hit rate 12% among 420,000. AID 686979; further: nearly all actives have a fitted effect of over 55% in size
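Cell growth measured by CellTiter-Glo luminescence after a minimum 48 h, 37 C compound exposure with 20 nM CPT in Tdp1-knockout DT40 cells stably expressing hTDP1, seeded 400/well; qHTS titration format.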
IL1B secr inh = inhibitors of inflammasome signaling (IL-1 beta secretion). hit rate 4.7% among 360,000. THP-1 LPS/ATP IL-1B secretion, AlphaLISA, 16 h; hits give low values. AID 743279. activity change, % at 57.5 µM; in the data active means activity change below about -50%; inconclusive means mostly about -30% to -49%
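Secreted IL-1B measured by AlphaLISA bead assay after 16 h compound exposure of THP-1 cells; compounds (final up to 57.5 uM) added 1 h before LPS (250 ng/mL) and ATP (1.25 mM) stimulation; lower signal means less secretion.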
ClpP mod = qHTS Assay for Activators of ClpP. hit rate 1.9% among 340,000. Potency, µM (doses to about 57.5 µM). ATP-dependent Clp protease proteolytic subunit (Bacillus subtilis (strain 168)), P80244. AID 651965, 2013. purified B. subtilis ClpP, FRET peptide cleavage, 20 min; active means well fitted falling curve with a large enough effect; inconclusive means small, poorly fitted or top-dose-only effect; inactive means no such curve, though single readings can be large or run the other way; further: the source files actives as falling curves though it sought activators and does not explain the sign; nearly all actives have a fitted effect of over 65% in size
Target sequence (P80244 whole entry, looked up): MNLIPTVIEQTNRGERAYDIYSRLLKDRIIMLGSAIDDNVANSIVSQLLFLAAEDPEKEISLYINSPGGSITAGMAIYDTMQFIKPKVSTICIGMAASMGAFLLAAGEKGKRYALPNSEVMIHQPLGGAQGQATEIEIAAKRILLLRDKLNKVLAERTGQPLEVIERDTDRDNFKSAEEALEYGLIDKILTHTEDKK
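Purified B. subtilis ClpP, 10 microg/mL final in Tris/HCl pH8 with KCl, BSA, glycerol and Tween-20, cleaved an Abz/nitrotyrosine-quenched decapeptide. Fluorescence (ex 320, em 430) was read at 0 and 20 min at room temperature. Delta was normalized to 5.8 microM ADEP and DMSO/no-enzyme controls.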
DRD3 antagonist = antagonists of human D3 dopamine receptor | hit rate 2.5% among 360,000 | P35462 | max response, negative = inhibition, % | AID 652054 | D3R cells, DiscoveRx beta-arrestin luminescence, antagonist mode; hits give low values; in the data active means max response below about -50%; inconclusive means no clear call, values can overlap the other calls
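Cells plated overnight at 1500 cells/well, then exposed to library compounds with dopamine controls for 90 minutes at 37 degrees C. DiscoveRx reagent added for 30–60 minutes at room temperature; luminescence read, quantitative HTS format.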
Numbers stand for hits; i = inactive; ? = inconclusive; nt = no result shown. An excerpt weighted towards active compounds, which were near 21% of everything screened. Unless noted, the call rests on the fitted dose curve; in most records, active means well fitted inhibition curve with a large enough effect; inconclusive means small, poorly fitted or top-dose-only effect; inactive means flat fitted curve, though single readings scatter.

SMILES	DRD3 agonist	DT40 TDP1 no CPT	DT40 TDP1 CPT	IL1B secr inh	ClpP mod	DRD3 antagonist
Cc1cccc(Oc2nc(-c3ccccn3)nc3ccccc23)c1	i	1µM	1.2µM	-99	nt	i
O=C(CN1CCN(S(=O)(=O)c2ccc(Cl)c(C(F)(F)F)c2)CC1)NC(=O)NC1CCCCC1	i	?	21µM	i	i	i
O=[N+]([O-])c1ccc(N/N=C2\CC3CC=CC23)cc1 (centres undefined)	i	?	23µM	?	i	i
CCCCOc1ccc(CSCCNC(=S)Nc2ccccc2)cc1	i	?	18µM	i	i	i
O=C(NCc1ccco1)c1cc(-c2cccs2)nc2ccccc12	i	?	?	i	25µM	i
COc1ccccc1Nc1nc(Cl)nc(NC(C)(C)C)n1	i	i	i	i	nt	i
CN(C)c1ccc2c(c1)OC(N)=C(C#N)C2c1cccc(F)c1 (centres undefined)	i	0.0206µM	0.0206µM	i	i	i
Cc1nn(-c2ccccc2)c2nc(N)c(C#N)c(-c3ccc(O)c(O)c3)c12	i	?	?	i	i	i
COc1cccc(Cn2c3ccc(NC(=O)CCc4ccc(F)cc4)cc3c(=O)n2C)c1	i	3.7µM	4.6µM	i	i	i
CN(CC(=O)NC1CCN(Cc2ccccc2)CC1)S(=O)(=O)c1ccc(Br)s1	i	?	?	i	i	-56
Clc1cccc(NCc2nnc(SCc3ccc(Cl)cc3Cl)o2)c1	i	?	i	i	i	-63.4
COc1cc(NC(=S)N2CCN(CCO)CC2)c(OC)cc1Cl	i	i	i	i	nt	i
CC(C)c1ccc(C(=O)NNC(=O)C2CC=CCC2C(=O)O)cc1 (centres undefined)	i	?	?	i	i	i
O=C(c1ccccc1)c1ccc(OCC(O)CNCc2ccc(F)cc2)cc1 (centres undefined)	i	i	i	-72	i	i
CC1CCCC(C)N1C(=O)COC(=O)c1nn(C)c(=O)c2ccccc12 (centres undefined)	i	i	i	i	i	i
COc1ccc(C(=O)N=c2nc(-c3ccccc3)n(-c3ccccc3)s2)cc1	nt	?	12.6µM	nt	i	nt
CC(NC(=O)CC12CC3CC(CC(C3)C1)C2)C(=O)O (centres undefined)	i	i	i	i	i	i
CC(=O)c1cccc(Nc2cc(C)nc3ccc(C)cc23)c1	i	?	?	i	i	i
CCN(CC)S(=O)(=O)c1cc(NC(=O)C(C)N2CCN(Cc3ccc4c(c3)OCO4)CC2)ccc1C (centres undefined)	i	5.2µM	7.3µM	i	i	i
O=C(Nc1cccc(C(F)(F)F)c1)c1ccc2snnc2c1	i	i	i	nt	i	nt
CCc1cc2c(=O)n(CCC(C)C)c(=S)[nH]c2s1	i	?	?	i	nt	i
CCOC(=O)[C@H](CCc1ccccc1)N[C@H]1CCCN2CCC[C@@H](C(=O)O)N2C1=O	i	i	i	nt	nt	nt
COc1cc(C(C[N+](=O)[O-])c2c(N)n(C)c(=O)n(C)c2=O)ccc1O (centres undefined)	i	6.51µM	6.51µM	i	nt	i
COc1ccc(-c2ccc(OC)c([C@H]3[C@H]4C=CC[C@@H](C)[C@@H]4C(=O)N3Cc3ccccc3)c2)cc1	i	14.6µM	14.6µM	i	25.1µM	-52.1
Cc1ccc(-n2nc3c(N4CCC(C(=O)NC(C)C)CC4)nnc(C)c3c2C)cc1	i	i	i	nt	i	nt
O=C(/C=C/c1ccccc1)N1CCN(S(=O)(=O)c2ccc(F)cc2)CC1	i	i	i	i	nt	i
CC1CCc2c(sc3ncnc(NCCN4CCOCC4)c23)C1 (centres undefined)	i	i	i	i	i	-70.9
O=C1NN(c2ccccc2)C(=O)/C1=C/c1coc2ccccc2c1=O	i	?	?	i	i	i
COc1ccc2c(C=O)cn(C)c2c1	i	i	i	i	nt	i
